Measured values reported in PubChem BioAssay.
Calls of active or inactive are those of the source.

Columns and labels:
[1] = test system: Plasmodium falciparum Sir2 (PF13_0152, Sir2A); experiment: Plasmodium falciparum Sir2A binding compounds – biochemical, small-molecule microarray, 635 nm fluorescence, primary screen (AID 1098); conditions: fluorescence 635 nm, higher = more signal;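 note: score merges spot fluorescence intensity with its signal-to-noise ratio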
[2] = probe aDKK1 binding to arrayed compounds – biochemical, biotinylated probe, 635/667 nm fluorescence, primary screen (AID 1099); conditions: small-molecule microarray, higher = more signal;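 note: score merges 667nm spot fluorescence with signal to noise across triplicate slides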
[3] = probe aCHRDL2 binding to arrayed compounds – biochemical, biotinylated probe, 635/667 nm fluorescence, primary screen (AID 1100); conditions: small-molecule microarray, higher = more signal
[4] = change in splice reporter luminescence, either direction, cell-based, HEK293, spliceosome inhibition project, primary screen (AID 1101); conditions: HEK293 splicing luciferase reporter, 24 h, higher = more signal, called active from +8 up or from −8 down;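 note: HEK293 cells carrying a splicing-competent luciferase reporter gene; test concentration not given here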
[5] = target: Fibroblast growth factor 10 (Homo sapiens) (UniProt O15520); experiment: compounds binding fibroblast growth factor 10 – biochemical, small-molecule microarray, 635 nm fluorescence, primary screen (AID 1102); conditions: FGF10 binding, fluorescence 635 nm, higher = more signal
[6] = test system: glycogen synthase kinase-3 (GSK3A per assay name; protocol says GSK3B); experiment: compounds binding glycogen synthase kinase-3 – biochemical, small-molecule microarray, 635 nm fluorescence, GSK3A, primary screen (AID 1103); conditions: fluorescence 635 nm, higher = more signal; note: the record names both GSK3A and GSK3B
[7] = target: Epidermal growth factor receptor (Homo sapiens) (UniProt P00533); experiment: compounds binding epidermal growth factor receptor – biochemical, small-molecule microarray, 635 nm fluorescence, primary screen (AID 1104); conditions: EGFR binding, higher = more signal;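 note: score merges 667 nm emission intensity with spot signal to noise over triplicate slides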
[8] = target: Follistatin-related protein 3 (Homo sapiens) (UniProt O95633); experiment: compounds binding follistatin-related protein 3 – biochemical, small-molecule microarray, 635 nm fluorescence, primary screen (AID 1105); conditions: FSTL3 binding, higher = more signal;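 note: score merges emission near 667 nm and signal to noise per printed spot across three slides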
[9] = target: Dickkopf-related protein 1 (Homo sapiens) (UniProt O94907); experiment: small molecules binding DKK1 protein – biochemical, small-molecule microarray, 635 nm fluorescence scan, primary screen (AID 1106); conditions: higher = more signal;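 note: score merges emission near 667 nm with signal to noise over three replicate slides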
[10] = test system: Inhibin beta A chain (activin A); experiment: small molecules binding activin A – biochemical, small-molecule microarray, 635 nm fluorescence scan, primary screen (AID 1107); conditions: INHBA, higher = more signal;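 note: mouse activin A protein probed at 4.33 µg/mL on printed slides; score merges bound-protein fluorescence near 667 nm with spot signal-to-noise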
[11] = test system: Human papillomavirus type 1a protein E7 (residues 44-93); experiment: small molecules binding HPV E7 44-93 – biochemical, small-molecule microarray, residues 44-93, 635 nm fluorescence, primary screen (AID 1108); conditions: fluorescence 635 nm, higher = more signal;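 note: E7 fragment applied at 1 µg/mL in TBST for 1 h at 4 C; score combines spot fluorescence with its signal to noise ratio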
[12] = hepatitis C replication reporter changes, two-sided – Huh7 cells, luciferase reporter, HCV replication inhibitor project, primary screen (AID 1109); conditions: Huh7 HCV replicon luciferase reporter, 48 h; higher = more signal;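 note: huh7 hepatoma cells harbouring a luciferase neomycin HCV replicon reporter; luciferase luminescence as measure of HCV replicon replication; test concentration not given here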
[13] = target: Left-right determination factor 2 (Homo sapiens) (UniProt O00292); experiment: small molecules binding LEFTY2 protein – biochemical, small-molecule microarray, 635 nm fluorescence scan, primary screen (AID 1110); conditions: higher = more signal
[14] = target: Calmodulin-1 (Homo sapiens) (UniProt P0DP23); experiment: small molecules binding calmodulin-1 with EGTA – biochemical, small-molecule microarray, Cy5-labelled CALM1, profiling panel (AID 1111); conditions: Cy5-CALM1 binding fluorescence, higher = more signal;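 note: labelled calmodulin applied in Tris saline Tween buffer holding calcium plus EGTA and DTT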
[15] = target: Calmodulin-1 (Homo sapiens) (UniProt P0DP23); experiment: small molecules binding Ca-loaded calmodulin-1 – biochemical, small-molecule microarray, Cy5-labelled CALM1, plus calcium, artefact control for SMM control-protein annotation, profiling panel (AID 1112); conditions: Cy5-CALM1 binding fluorescence, higher = more signal;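 note: score merges spot fluorescence with signal to noise from triplicate slides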
[16] = probe aWnt5a binding to arrayed compounds – biochemical, biotinylated probe, 635/667 nm fluorescence, primary screen (AID 1113); conditions: small-molecule microarray, higher = more signal;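 note: score merges 667 nm fluorescence intensity with signal-to-noise per printed feature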
[17] = probe aShh binding to arrayed compounds – biochemical, biotinylated probe, 635/667 nm fluorescence, primary screen (AID 1114); conditions: small-molecule microarray, higher = more signal;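 note: probe is biotin-labelled aShh protein from a stem cell growth factor screen; measures binding of labelled protein to compounds printed on the slide; score merges feature fluorescence at 667 nm with signal-to-noise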
[18] = probe aNog binding to arrayed compounds – biochemical, biotinylated probe, 635/667 nm fluorescence, primary screen (AID 1115); conditions: small-molecule microarray, higher = more signal;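 note: probe is biotinylated aNog protein used at 0.15 µg/mL for 1 h at 4 C; z-score combines 667 nm fluorescence of each spot with its signal to noise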
[19] = target: Torsin-1A-interacting protein 1 (Homo sapiens) (UniProt Q5JTV8); experiment: compound microarray binding of lysate hLAP1 – cell lysate, small-molecule microarray, COS7 lysate, 635/667 nm fluorescence, primary screen (AID 1116); conditions: 635 nm fluorescence, higher = more signal
[20] = target: Alpha-bungarotoxin (Bungarus multicinctus) (UniProt P60615); experiment: compounds binding labelled alpha-BTX control protein – biochemical, small-molecule microarray, Alexa647 label, 635/667 nm fluorescence, artefact control for SMM control protein annotation, profiling panel (AID 1117); conditions: alpha-BTX-A647 binding fluorescence, higher = more signal
Sequence of Alpha-bungarotoxin (Bungarus multicinctus) (P60615 whole entry, looked up): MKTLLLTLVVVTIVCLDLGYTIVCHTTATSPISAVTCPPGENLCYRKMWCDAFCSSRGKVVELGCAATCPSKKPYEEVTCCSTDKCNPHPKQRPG

Sequence of Left-right determination factor 2 (Homo sapiens) (O00292 whole entry, looked up): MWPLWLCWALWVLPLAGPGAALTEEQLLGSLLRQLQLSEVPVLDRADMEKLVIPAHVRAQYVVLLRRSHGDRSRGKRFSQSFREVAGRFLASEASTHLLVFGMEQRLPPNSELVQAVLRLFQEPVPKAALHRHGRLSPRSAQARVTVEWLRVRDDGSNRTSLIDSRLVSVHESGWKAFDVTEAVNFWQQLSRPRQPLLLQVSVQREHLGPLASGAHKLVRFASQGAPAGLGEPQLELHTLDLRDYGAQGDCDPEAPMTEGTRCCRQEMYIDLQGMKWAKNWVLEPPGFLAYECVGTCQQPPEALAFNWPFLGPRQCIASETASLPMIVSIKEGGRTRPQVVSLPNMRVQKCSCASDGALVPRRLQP
Sequence of Dickkopf-related protein 1 (Homo sapiens) (O94907 whole entry, looked up): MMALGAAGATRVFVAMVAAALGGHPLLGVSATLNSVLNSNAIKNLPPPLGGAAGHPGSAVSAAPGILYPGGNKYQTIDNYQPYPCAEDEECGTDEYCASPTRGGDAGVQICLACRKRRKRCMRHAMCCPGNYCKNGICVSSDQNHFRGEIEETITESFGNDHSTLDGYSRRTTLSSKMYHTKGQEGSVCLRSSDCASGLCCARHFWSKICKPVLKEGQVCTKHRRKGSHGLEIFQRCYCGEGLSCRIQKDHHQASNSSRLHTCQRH
Sequence of Fibroblast growth factor 10 (Homo sapiens) (O15520 whole entry, looked up): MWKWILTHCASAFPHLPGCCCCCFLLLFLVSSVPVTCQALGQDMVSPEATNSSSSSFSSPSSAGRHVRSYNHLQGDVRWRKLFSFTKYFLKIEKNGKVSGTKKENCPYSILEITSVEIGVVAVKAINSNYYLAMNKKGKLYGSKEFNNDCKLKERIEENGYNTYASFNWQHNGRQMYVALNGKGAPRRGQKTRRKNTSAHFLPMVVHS
Sequence of Epidermal growth factor receptor (Homo sapiens) (P00533 whole entry, looked up): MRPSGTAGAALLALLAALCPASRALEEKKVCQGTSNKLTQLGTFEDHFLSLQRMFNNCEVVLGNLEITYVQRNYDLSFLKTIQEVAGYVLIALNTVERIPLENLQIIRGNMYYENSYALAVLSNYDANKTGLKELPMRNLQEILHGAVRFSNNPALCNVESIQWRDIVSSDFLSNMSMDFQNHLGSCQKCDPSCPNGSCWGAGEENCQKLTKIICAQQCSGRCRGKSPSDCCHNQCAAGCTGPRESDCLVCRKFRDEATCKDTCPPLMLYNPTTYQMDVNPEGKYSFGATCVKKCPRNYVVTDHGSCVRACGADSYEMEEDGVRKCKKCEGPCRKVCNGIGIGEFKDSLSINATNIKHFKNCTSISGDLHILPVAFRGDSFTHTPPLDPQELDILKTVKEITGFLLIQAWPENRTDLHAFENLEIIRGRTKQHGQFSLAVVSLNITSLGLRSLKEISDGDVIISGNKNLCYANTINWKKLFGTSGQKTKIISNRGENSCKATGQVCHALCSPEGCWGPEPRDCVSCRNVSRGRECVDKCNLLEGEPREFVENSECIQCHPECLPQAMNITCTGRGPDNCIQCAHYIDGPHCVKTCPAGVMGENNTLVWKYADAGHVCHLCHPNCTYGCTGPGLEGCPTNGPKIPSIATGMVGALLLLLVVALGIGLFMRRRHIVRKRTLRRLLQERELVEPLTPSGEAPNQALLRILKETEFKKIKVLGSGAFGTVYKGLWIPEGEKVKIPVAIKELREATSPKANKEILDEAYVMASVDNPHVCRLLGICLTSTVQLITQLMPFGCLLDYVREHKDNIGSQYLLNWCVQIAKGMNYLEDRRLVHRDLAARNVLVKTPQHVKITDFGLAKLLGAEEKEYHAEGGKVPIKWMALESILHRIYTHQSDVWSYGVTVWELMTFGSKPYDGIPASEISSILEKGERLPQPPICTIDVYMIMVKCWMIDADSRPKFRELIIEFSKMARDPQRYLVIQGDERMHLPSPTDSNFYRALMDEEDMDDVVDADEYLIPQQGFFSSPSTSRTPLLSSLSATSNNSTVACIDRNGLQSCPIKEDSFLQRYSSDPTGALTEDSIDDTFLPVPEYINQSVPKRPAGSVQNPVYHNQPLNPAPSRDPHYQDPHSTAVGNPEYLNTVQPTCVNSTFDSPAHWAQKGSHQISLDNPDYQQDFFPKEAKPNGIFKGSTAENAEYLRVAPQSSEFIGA
Sequence of Follistatin-related protein 3 (Homo sapiens) (O95633 whole entry, looked up): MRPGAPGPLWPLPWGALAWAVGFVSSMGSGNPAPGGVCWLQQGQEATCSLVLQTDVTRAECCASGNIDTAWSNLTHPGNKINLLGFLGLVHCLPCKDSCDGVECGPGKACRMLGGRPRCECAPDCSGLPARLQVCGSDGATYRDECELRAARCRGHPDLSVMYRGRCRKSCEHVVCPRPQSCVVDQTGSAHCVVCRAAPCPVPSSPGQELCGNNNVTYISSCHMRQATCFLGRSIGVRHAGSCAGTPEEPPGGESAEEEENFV
Sequence of Torsin-1A-interacting protein 1 (Homo sapiens) (Q5JTV8 whole entry, looked up): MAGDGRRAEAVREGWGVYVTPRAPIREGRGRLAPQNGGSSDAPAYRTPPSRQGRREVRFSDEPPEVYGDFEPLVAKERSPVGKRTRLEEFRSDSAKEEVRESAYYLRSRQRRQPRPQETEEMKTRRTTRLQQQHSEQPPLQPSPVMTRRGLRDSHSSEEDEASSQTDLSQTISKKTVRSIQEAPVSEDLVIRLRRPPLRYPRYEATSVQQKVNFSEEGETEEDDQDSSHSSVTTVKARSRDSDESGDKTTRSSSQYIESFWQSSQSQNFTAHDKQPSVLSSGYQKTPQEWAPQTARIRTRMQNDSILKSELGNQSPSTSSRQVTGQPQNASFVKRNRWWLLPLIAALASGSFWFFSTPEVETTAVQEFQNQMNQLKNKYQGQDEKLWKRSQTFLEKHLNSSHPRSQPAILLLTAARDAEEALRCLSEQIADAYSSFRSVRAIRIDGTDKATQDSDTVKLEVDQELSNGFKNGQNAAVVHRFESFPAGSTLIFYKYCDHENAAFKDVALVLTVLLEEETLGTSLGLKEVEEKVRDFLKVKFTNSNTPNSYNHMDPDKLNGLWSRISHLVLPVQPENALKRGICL

| Structure (SMILES) | composite z-score [1] | composite z-score [2] | composite z-score [3] | z-score [4] | composite z-score [5] | composite z-score [6] | composite z-score [7] | composite z-score [8] | composite z-score [9] | composite z-score [10] | composite z-score [11] | z-score [12] | composite z-score [13] | composite z-score [14] | composite z-score [15] | composite z-score [16] | composite z-score [17] | composite z-score [18] | composite z-score [19] | composite z-score [20] |
| --- | --- | --- | --- | --- | --- | --- | --- | --- | --- | --- | --- | --- | --- | --- | --- | --- | --- | --- | --- | --- |
| CCCC[C@H]1OB(O)C[C@H]2C1=C(C)C[C@H]1C(=O)N(C)C(=O)[C@H]12 | 0.0529 | -0.0166 | -0.372 | 0.238 (inactive) | 0.944 | 0.774 | 0.259 | 1.27 | 0.558 | 0.131 | 0.736 | -0.686 | 0.654 | -0.0405 | 0.06 | -0.0462 | -0.243 | 0.322 | -0.368 | 0.27 |
| CC1CC/C=C\[C@H]2OC34C=CCN(C(C)C)C(=O)[C@H]3N(CCCO)C(=O)[C@@H]4C2C(=O)O1 (stereo not given in full) | 1.29 | -0.268 | 0.0886 | -0.037 (inactive) | -0.79 | -0.785 | -1.74 | -1.21 | -1.23 | -0.476 | -0.249 | -0.513 | -0.523 | -1.04 | 0.271 | -0.184 | -0.181 | -0.0898 | 0.646 | -1.54 |
| O=C1NC(=O)C2C1C=CC(C(O)Cc1ccccc1)N2Nc1ccccn1 (stereo not given) | 0.0468 | 0.133 | -0.321 | -0.818 (inactive) | 0.156 | 0.0157 | 0.377 | 0.233 | 0.0833 | 0.97 | 0.555 | -0.377 | 0.185 | 0.0084 | -0.541 | 0.0328 | -0.0793 | 0.342 | 0.818 | 1.34 |
| COC(=O)CC=C[C@@H](C)[C@H](OC)c1ccccc1Br | -0.581 | -0.133 | -0.499 | -0.0767 (inactive) | 0.0042 | 0.169 | 0.181 | 0.231 | 0.503 | 0.887 | -0.0017 | 0.14 | 0.406 | -0.0557 | -0.346 | -0.116 | -0.279 | -0.482 | 0.188 | -0.152 |
| CC(C)(C)N1CC=CC23O[C@@H]4C=CCCOC(=O)C4[C@H]2C(=O)N(CCCCCO)[C@@H]3C1=O (stereo not given in full) | 1.87 | -0.399 | 0.0199 | 0.164 (inactive) | -0.0123 | 0.126 | -0.0688 | -0.361 | -0.236 | 0.773 | 0.433 | 0.651 | -0.316 | -0.582 | -0.839 | -0.0327 | 0.0796 | -0.206 | 2.15 | -0.949 |
| CO[C@@H]1COC(=O)CCC[C@@H](C)[C@H](OC)COC(=O)[C@H](Cc2ccccc2)NC(=O)CC=C[C@H]1C | 0.637 | -0.485 | -0.497 | -0.491 (inactive) | -0.974 | -0.999 | 0.231 | 0.507 | 0.915 | 1.6 | -1.68 | -1.48 | 0.714 | -1.16 | -1.81 | -0.197 | 0.194 | 0.0596 | -0.405 | -0.0864 |
| COC(=O)C1=CCC(c2cccc(Cl)c2)O1 (stereo not given) | 1.15 | -0.138 | 0.381 | -1.15 (inactive) | 0.044 | -0.842 | -0.412 | -0.578 | -0.476 | 1.09 | 0.387 | -2.31 | 0.106 | 0.0588 | -0.23 | -0.0286 | -0.291 | 0.287 | 0.0692 | 0.648 |
| CO[C@H]1COC(=O)CC=C[C@H](C)[C@@H](NS(=O)(=O)c2ccc(C)cc2)COC(=O)CC=C[C@@H]1C | 0.219 | -0.257 | -0.674 | -2.06 (inactive) | 0.582 | 0.528 | 0.853 | 0.579 | 0.761 | 0.257 | 0.0839 | -1.72 | 0.694 | -0.46 | -0.521 | -0.0738 | -0.13 | 0.0613 | 0.37 | -0.153 |
| O=C1C[C@@H](O)[C@@H](O)[C@@H]2[C@@H]3C(=O)N(c4cccc(Oc5ccccc5)c4)C(=O)[C@@H]3CC[C@@H]12 | 0.87 | -0.0115 | -0.464 | 0.0249 (inactive) | 0.806 | 0.655 | 0.387 | 0.925 | 0.987 | -0.0789 | 0.994 | -0.197 | 0.962 | 0.77 | -0.261 | -0.0327 | -0.206 | -0.4 | 0.613 | 0.106 |
| CC(=O)O[C@H]1C2=C(C(=O)[C@@H]3O[C@@H]31)[C@H]1C(C)O[C@@H]2[C@@]23C(=O)[C@@H]4O[C@@H]4[C@@H](O)C2=CO[C@H](C)[C@@H]13 (stereo not given in full) | 0.452 | -0.475 | -0.62 | 0.15 (inactive) | 0.374 | -0.0186 | 0.197 | -0.0861 | 0.326 | 0.702 | -0.667 | -2.66 | 0.552 | -1.17 | -0.891 | -0.101 | -0.13 | -0.18 | -0.25 | -0.858 |
| COCCNC(=O)OCC1CCCC2(CC(OC(=O)NCCc3ccc(F)cc3)CC(CCC(=O)N[C@@H](C)C(=O)OC)O2)O1 (stereo not given in full) | 1.16 | -0.115 | -0.273 | -1.09 (inactive) | 0.842 | 1.26 | 0.601 | 1.22 | 0.932 | 0.415 | 1.37 | -0.376 | 1.02 | -0.104 | -0.685 | -0.0643 | -0.0035 | -0.0827 | 0.0096 | 0.429 |
